In the supplement of paper PMC6555819:

Legend:
Assay in all cases: PBM binding z-score (relative to random genomic background probes); higher = stronger binding; sequences stand for … in GC…GCGATTGACAGCGTAGAATGAAGG
[1] = test system: PPARg:RXRa DBDmut IVT, anti-RXR (DBD mutation: RXRa K156A/R161A, NR concentration 270 nM, RXRa partner concentration 90 nM)
How it was run: (§1)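 Each nuclear receptor dimer, without ligand, was incubated for 1 h on custom Agilent 4×180K protein-binding microarrays. Binding was detected with antibodies against each partner (one per run), and scanned fluorescence was regression-normalized. The binding z-scores are referenced to random human genomic background probes.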

[2] = test system: PPARg:RXRa IVT, anti-PPARg (NR concentration 270 nM, RXRa partner concentration 90 nM)
How it was run: as §1

[3] = test system: PPARg DBDmut:RXRa IVT, anti-PPARg (DBD mutation: PPARg1 K132A/R137A, NR concentration 270 nM, RXRa partner concentration 90 nM)
How it was run: as §1

[4] = test system: PPARg DBDmut IVT, anti-PPARg (DBD mutation: PPARg1 K132A/R137A, NR concentration 270 nM)
How it was run: as §1

[5] = test system: PPARg homodimer (NR concentration 180 nM)
How it was run: as §1

[6] = test system: PXR:RXRa (NR concentration 270 nM, RXRa partner concentration 90 nM)
How it was run: as §1

[7] = test system: PXR homodimer (NR concentration 270 nM)
How it was run: as §1

[8] = test system: RARa:RXR (NR concentration 270 nM, RXRa partner concentration 90 nM)
How it was run: as §1

[9] = test system: RARa homodimer (NR concentration 270 nM)
How it was run: as §1

[10] = test system: RARb:RXRa (NR concentration 270 nM, RXRa partner concentration 90 nM)
How it was run: as §1

[11] = test system: RARb homodimer (NR concentration 270 nM)
How it was run: as §1

[12] = test system: RARg:RXRa (NR concentration 270 nM, RXRa partner concentration 90 nM)
How it was run: as §1

[13] = test system: RARg homodimer (NR concentration 270 nM)
How it was run: as §1

[14] = test system: RXRa DBDmut IVT, anti-RXR (DBD mutation: RXRa K156A/R161A, NR concentration 90 nM)
How it was run: as §1

[15] = test system: RXRa homodimer (NR concentration 180 nM)
How it was run: as §1

[16] = test system: THRa:RXRa (NR concentration 90 nM, RXRa partner concentration 90 nM)
How it was run: as §1

[17] = test system: THRa homodimer (NR concentration 90 nM)
How it was run: as §1

[18] = test system: VDR homodimer (NR concentration 270 nM)
How it was run: as §1

Row | Sequence | PBM binding z-score [1] | PBM binding z-score [2] | PBM binding z-score [3] | PBM binding z-score [4] | PBM binding z-score [5] | PBM binding z-score [6] | PBM binding z-score [7] | PBM binding z-score [8] | PBM binding z-score [9] | PBM binding z-score [10] | PBM binding z-score [11] | PBM binding z-score [12] | PBM binding z-score [13] | PBM binding z-score [14] | PBM binding z-score [15] | PBM binding z-score [16] | PBM binding z-score [17] | PBM binding z-score [18]
1 | ATCTCCAGGTAAAGTTCAGTGAAAGATCGATAGA | 0.492 | 0.889 | 1.11 | 0.586 | 1.7 | 2.32 | 2.13 | 1.81 | 1.45 | 2.78 | 2.77 | 2.26 | 2.51 | 1.38 | 1.52 | 1.73 | 0.709 | 1.92
2 | ACTTACGGGTCGACGAGGTTATAGCACGCGTATA | 0.585 | 1.14 | 0.084 | 0.394 | 0.944 | 2.68 | 0.798 | 2.75 | -0.198 | 1.82 | 1.57 | 2.39 | 1.72 | 1.2 | 2.93 | 3.05 | 0.75 | 2.03
3 | TCATATAGGTAAATGCCAGGTGAAAGTCCGATCT | 4.32 | 2.79 | 1.11 | 0.542 | 0.867 | 0.553 | 0.292 | 1.21 | 0.678 | 0.624 | 0.815 | 0.611 | 0.433 | 1.64 | 0.912 | 2.02 | 1.33 | 0.435
4 | GGAACAAGGGCAAAGTTGATAGCATCTGTCGACG | 2.8 | 3.73 | 0.621 | -0.078 | 0.637 | 0.784 | 0.0632 | 0.948 | 0.248 | 2.42 | 1.5 | 1.92 | 1.83 | 1.5 | 1.27 | 0.979 | -0.125 | 0.766
5 | CCTACTGGGCCAAAGGTCATTGCTTCCAATGCTC | 5.34 | 6.61 | -0.293 | 0.248 | 2.84 | 5.39 | 1.64 | 5.98 | 0.417 | 4.49 | 4.58 | 5.56 | 4.3 | 1.36 | 5.91 | 3.37 | 0.719 | 2.42
6 | TCAGACAGGTGAAGGTAAGTCAGGTACGCAGTCG | 2.4 | 1.07 | -0.136 | -0.843 | 1.02 | 0.265 | 0.282 | 0.741 | 0.234 | 1.08 | 1.09 | 0.505 | 0.581 | 1.17 | 0.716 | 0.959 | 0.538 | 0.0228
7 | TCATATAGGTACAAGGTGAAAGTCGGTGTGGTAA | 3.23 | 2.75 | 0.878 | 0.815 | 1.21 | 0.845 | 0.358 | 1.25 | 1.19 | 1.12 | 1.38 | 0.762 | 0.453 | 2.04 | 1.33 | 1.91 | 1.51 | 0.703
8 | TCTGCTAGGGCAGTTGGTCAGCTAACGAGCTGCC | 1.38 | 0.996 | -0.206 | -0.384 | -0.702 | -0.671 | -0.958 | -0.138 | -1.3 | 1.14 | 0.33 | -0.0411 | 0.49 | -0.0574 | -0.74 | -0.754 | -0.968 | -1.08
9 | GCTTACCGGTCAAAGGTTATAGCATGAATAGAAT | 1.07 | 3.62 | 1.01 | 0.383 | 1.71 | 3.63 | 0.0899 | 5.64 | 0.15 | 3.59 | 2.62 | 5.63 | 3.54 | 0.541 | 5.37 | 2.2 | -0.177 | 0.217
10 | GGACCGAGGGCAAGTTGATAGCAGAGTTTGATGG | 0.956 | 0.614 | -1.14 | -1.16 | 0.433 | 0.556 | 0.539 | 0.315 | -0.39 | 2.6 | 1.43 | 1.78 | 2.07 | 2.06 | 0.783 | 0.968 | -0.0674 | 1.67
11 | GGAACGAGGGCATTCGAGTTGATAGCTTGGCGAT | 3.44 | 2.2 | -0.209 | -0.379 | -0.157 | 3.79 | 1.99 | 0.494 | -1 | 1.87 | 0.679 | 1.02 | 1.33 | 3.13 | 0.592 | 3.17 | -0.698 | 3.03
12 | TCAAGTTGGTCAAAGGTCACACACTCGAAATGCG | 3.5 | 6.22 | 1.33 | 1.21 | 5.18 | 5.91 | 1.87 | 7.41 | 2.74 | 5.12 | 5.19 | 7.2 | 6.47 | 2.15 | 8.37 | 4.16 | 1.86 | 2.4
13 | CCGCGTAGGTTATGGGGCATTCAGGCAACGGTGA | 0.695 | 0.593 | -1.12 | -0.878 | 0.303 | -0.0775 | -0.606 | 0.609 | 0.000588 | 0.985 | 1.05 | 0.489 | 0.397 | -0.64 | 0.576 | 0.529 | 0.176 | -0.154
14 | TCTACCAGGCCAGAGGGTCACTCAAGAGGTACGG | 1.61 | 1.75 | -0.383 | -0.224 | 1.12 | 1.82 | -0.126 | 2.67 | 0.116 | 2.51 | 3 | 3.03 | 2.46 | 0.518 | 2.92 | 1.93 | 0.581 | 0.936
15 | AGCCAAAGTTCATCTAGGTAACGTAAGATATGCT | 0.587 | 3.45 | 1.13 | 0.579 | 3.87 | 5.16 | 6.7 | 3.87 | 2.24 | 4.94 | 4.1 | 5.56 | 5.88 | 4.5 | 4.72 | 3.15 | 0.256 | 5.28
16 | CCTTACGGGTCAAGGGTATAGCACGGGTGGTACG | 1.83 | 3.8 | 0.361 | -0.594 | 3.73 | 2.9 | -0.229 | 4.27 | 0.518 | 3.98 | 3.17 | 4.8 | 4.86 | 0.672 | 5.32 | 2.38 | 0.0653 | 0.904
